Data reported in PubChem BioAssay (NCATS).
Records with an inconclusive call do not appear. Values without a mark were called inactive. The source made the active and inactive calls. Calls follow the shape of the dose curve; as a rule, active = well fitted cell-killing curve with a large enough effect; inconclusive = small, poorly fitted or top-dose-only effect, or effect the other way; inactive = flat fitted curve, though single readings scatter.
% is scaled to controls: 0 for no effect and ±100 for the full control effect; potency is read from the fitted curve at half-maximal effect.

Each compound was assayed on CASKI (assay: Primary qHTS to identify gynecologic anti-cancer compounds using libraries of approved drugs and bioactive compounds (AID 1345084; also: nearly all actives have a fitted effect of over 55% in size)). Details: Gynecologic cancer cell panel viability, ATPlite luminescence, 48 h; series mostly up to 57.5 µM; activity change, negative = cytotoxicity: at the top concentration.
Method in brief: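 Cells, 1,000 per well, were allowed to settle for 16 h at 37 C before compound addition. Five concentrations were tested for 48 h, and viability was read by ATPlite luminescence after 15 min at room temperature.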
With `Cc1cc(N)c2cc(NC(=O)Nc3ccc4nc(C)cc(N)c4c3)ccc2n1` the “activity change, negative = cytotoxicity” value was -6.33%.
With `CCCCCCC[N+](CC)(CC)CCCCc1ccc(Cl)cc1` the Potency was 10 µM (active).
For `COc1ccc(OC)c(C(O)CNC(=O)CN)c1` (stereo unspecified), the “activity change, negative = cytotoxicity” value was -7.98%.
`Cc1c(C(C)C)c(=O)n(-c2ccccc2)n1C` was tested, and the “activity change, negative = cytotoxicity” value was 12.2%.
For `N[C@H](Cc1c[nH]c2ccccc12)C(=O)O`, the “activity change, negative = cytotoxicity” value was -2.32%.
`O=C(Nc1ccc(Oc2ccc(Cl)cc2)c(Cl)c1)c1cc(I)cc(I)c1O` was tested, and the “activity change, negative = cytotoxicity” value was 2.04%.
With `CN(C)C(=S)SC(=S)N(C)C` the “activity change, negative = cytotoxicity” value was -1.98%.
`CCC(C(=O)OCCN(CC)CC)c1ccccc1` (stereo unspecified) was tested, and the “activity change, negative = cytotoxicity” value was -0.509%.
For `CCCN1CCCC[C@H]1C(=O)Nc1c(C)cccc1C`, the “activity change, negative = cytotoxicity” value was 24.8%.
In the case of `COc1cc(-c2ccc(=O)[nH]n2)ccc1OC(F)F`, the “activity change, negative = cytotoxicity” value is reported as 16.1%.
`Oc1ccc(O)cc1` was tested, and the “activity change, negative = cytotoxicity” value was 6.95%.
`CN1CCCC(CC2c3ccccc3Sc3ccccc32)C1` (stereo unspecified) was tested, and the “activity change, negative = cytotoxicity” value was -28.7%.
In the case of `OC[C@H]1O[C@@H](n2cnc3c(=S)nc[nH]c32)[C@H](O)[C@@H]1O`, the Potency is reported as 2.24 µM (active).
`CC(C)(C)CC(C)(C)c1ccc(OCCOCC[N+](C)(C)Cc2ccccc2)cc1` was tested, and the Potency was 10 µM (active).
For `CO/N=C1\CN(c2nc3c(cc2F)c(=O)c(C(=O)O)cn3C2CC2)CC1CN` (stereo unspecified), the “activity change, negative = cytotoxicity” value was -1%.
In the case of `C/C=C(/C(=C/C)c1ccc(O)cc1)c1ccc(O)cc1`, the “activity change, negative = cytotoxicity” value is reported as -6.4%.
With `CCCSS/C(CCO)=C(\C)N(C=O)Cc1cnc(C)nc1N` the “activity change, negative = cytotoxicity” value was 3.46%.
With `CCCCCCCCCCCCCCCC[N+](C)(C)CC` the Potency was 8.91 µM (active).
With `Cc1ccc(O)c2ncccc12` the “activity change, negative = cytotoxicity” value was 2.92%.
For `Cc1c(C)n(CCN(C)C)c2ccc(C(=O)OCCN(C)C)cc12`, the “activity change, negative = cytotoxicity” value was -13.6%.
In the case of `Oc1c(I)cc(Cl)c2cccnc12`, the “activity change, negative = cytotoxicity” value is reported as -3.95%.
